SMILES strings stand for the structures. About 83,000 compounds went through this panel and 20% of them were active in at least one assay; those are over-represented in the sample as a whole.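 A percent growth of 40 corresponds to 60% growth inhibition; 0 means no net growth; -100 means all cells died. Active threshold: below 10.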 A number with no mark means an inactive call. The source made the active and inactive calls.

Among the data in PubChem BioAssay (NCI) are growth values, retold here.

The assay relates to MDA-MB-468 breast. The assay is described as follows: NCI-60 one-dose screen, 48 h (100 = growth as untreated, 0 = no growth, -100 = all killed). To be noted: 10 µM unless noted.
Regarding `Cl/C(=N\Nc1ccccc1)c1ccccc1`, the growth was 79%. Turning to `COC(=O)c1nc(N)nc(C(=O)OC)c1C(=O)c1ccc(F)cc1`, the growth was 101%. Regarding `COc1cnc2c(c1)C(=O)c1c-2n(CCCN2CCNCC2)c(=O)c2cc(F)ccc12`, the growth was -27.9% (active).

For the molecule `O=C(Nc1cnc(C(F)(F)F)cn1)c1cc(Cl)ccc1O`, the growth was -0.82% (active). Take `O=C(CCl)n1nnnc1Cc1ccccc1`: the growth was 101%.

As for `COc1ccc(C2=NNC(c3cc(Cc4ccc(O)c(C5CC(c6ccc(OC)cc6)=NN5)c4)ccc3O)C2)cc1` (stereo not given), the growth is 65%. On to `COc1ccc(C(=O)OC2C(OC3C(O)COC(O[C@H]4C[C@H]5[C@@H]6CC=C7C[C@@H](O)CC[C@]7(C)[C@H]6CC[C@]5(C)[C@H]4[C@H](C)C(=O)CCC(C)C)C3OC(=O)C(C)C)OCC(O)C2O)cc1` (stereo not given in full), for which the growth is -2.45% (active). For `CCn1cc(-c2[nH]c(=S)ncc2-c2ccc(Cl)cc2)c(-c2ccc(Br)cc2)n1`, the growth is 121%. On to `Cc1ccc(-c2cc3nc(C(Cl)Cl)nc(-c4ccc(S(=O)(=O)N(C)C)cc4)n3n2)cc1`, for which the growth is 82%. On to `COc1cccc(/C=N/NC(=O)c2ccccc2N2CCCC2)c1O`, for which the growth is 0.775% (active). With `CN1CCc2cccc3c2C1Cc1ccc(O)c(O)c1-3` (stereo not given) the figure was 0.652% (active); with `CC(C)(C)c1ccc(OC(=O)Nc2ccccc2)cc1`, 112%; with `COC(=O)/C(CCC=C(C)C)=C1\[C@@H](OC(C)=O)C[C@@]2(C)[C@H]1C[C@@H](O)[C@H]1[C@@]3(C)CC[C@H](NCc4ccccc4)[C@@H](C)[C@@H]3CC[C@@]12C`, 76.8%.

`O=c1oc2ccc(Br)cc2c(=O)n1-c1ccc(F)cc1F`: the growth is -2.96% (active).

With `Cc1cn2c(/C=C3/C(=O)Nc4c3ccc3ccccc43)c(C(F)(F)F)nc2s1`, the growth is 7.93% (active). For the molecule `O=C(Nc1ccc(S(=O)(=O)NC2CCCCCC2)cc1)C(c1ccccc1)S(=O)(=O)c1ccc(F)cc1` (stereo not given), the growth was -14.5% (active). As to `COc1ccc(-c2cc(-c3ccc(N(C)C)cc3)n3c(n2)nc2ccccc23)cc1`, the growth was 50.8%. In the case of `C=C1C(=O)O[C@H]2[C@H]1CC/C(COC(=O)c1cccc3ccccc13)=C\CC[C@@]1(C)O[C@@H]21`, the growth is -45.1% (active). With `O=C(CCCCCCSc1nc(-c2ccc(Cl)cc2)cc(-c2ccc(Cl)cc2)n1)NO`, the growth was 32.6%. As for `CSc1nc(Nc2cccc(NC(=O)CCl)c2)c(C#N)c(-c2cccc([N+](=O)[O-])c2)n1`, the growth was -10.8% (active). With `CCCCCCCn1cc2c(NCCc3ccccc3)ncnc2n1` the figure was 105%. As for `O=C(C[n+]1cccc2cc(Cl)ccc21)c1ccc2c(c1)CCCC2`, the growth is 9.66% (active). For the molecule `Cc1nc2nc(C(F)(F)F)[nH]c2nc1C`, the growth is 102%.

`Fc1ccc(-c2cc3nc(C(Cl)Cl)nc(-c4cccs4)n3n2)cc1`: the growth is -46.8% (active). For `CCO/C=N/C1=C(C#N)C(c2ccc(OC)cc2)c2c(c3ccccc3n(C)c2=O)O1` (stereo not given), the growth was 105%.

Regarding `CN(C)c1ccc(C(c2ccccc2)c2ccc(N(C)C)cc2)cc1`, the growth is 103%. In the case of `COc1c(B(O)O)cc(C)cc1-c1nc2ccc3[nH]ncc3c2c2c1CCCC2`, the growth was 28.2%. With `c1ccc2[nH]c(Cc3nc4ccccc4[nH]3)nc2c1` the figure was 102%. With `COC(=O)C(C)[C@H]1CC[C@@H]2[C@]1(C)CC=C1[C@]23C=C[C@]2(C[C@@H](OC(C)=O)CC[C@]12C)C(C(=O)OC)C3C(=O)OC` (stereo not given in full), the growth was 94.1%. Turning to `ClCC(Cl)[C@@H]1CC2C=CC1C2` (stereo not given in full), the growth was 96%.

As to `CCCCN(CCCC)CCCCCCCCCCO`, the growth was 99.8%. With `Cc1cccc2sc(/N=C(\N)C(Br)Br)nc12`, the growth is -33.6% (active). Consider `Cc1ccc(N)cc1CN1C(=O)c2ccccc2C1=O`, for which the growth is 107%. Turning to `O=C1C(Br)=C(c2ccccc2)C(=O)C(Br)=C1c1ccccc1`, the growth is 92%. As for `COc1ccc(OC)c2ncccc12`, the growth is 89.9%.

In the case of `CC1CCN(C(=O)OCc2nc3nc(Cl)nc(N4CCOCC4)c3[nH]2)CC1`, the growth is -59.5% (active). For `COc1cc(Nc2c3ccc(Cl)cc3nc3ccc(OC)cc23)c2ncccc2c1`, the growth was 36.3%. As for `O=C(Cn1cc(CO)nn1)Nc1nc2ccccc2s1`, the growth is 101%. Under `O=C(/C=C/c1cccc(O)c1)c1cccc(-n2cc(-c3ccccc3)[nH]c2=O)c1` stands 73.4%. Under `C/C(CC(C)C)=N/NC(N)=S` stands 7.03% (active).
